We go through 16 sequences from publication PMC4081100, “A DNA-binding-site landscape and regulatory network analysis for NAC transcription factors in Arabidopsis thaliana”.

Holding throughout (experiment): universal protein binding microarray (PBM); transcription factors of Arabidopsis thaliana; high values mean tight binding
Assay [1] has as its target T1, GST-ANAC092(1-176) (Arabidopsis thaliana, UniProt Q9FKA0 1-176).
T1 sequence: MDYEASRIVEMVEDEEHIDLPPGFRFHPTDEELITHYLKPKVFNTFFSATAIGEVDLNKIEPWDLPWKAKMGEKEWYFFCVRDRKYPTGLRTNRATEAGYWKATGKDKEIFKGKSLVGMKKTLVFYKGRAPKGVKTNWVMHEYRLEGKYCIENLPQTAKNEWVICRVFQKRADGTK
Particulars: protein: recombinant; tags: GST; chain copies: 2; dsDNA, one strand shown. Put shortly:
(§1)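 GST-tagged proteins (NAC-domain, full-length or DNA-binding-domain) were induced in cells, with zinc acetate supplied for zinc-finger proteins, then purified on glutathione–Sepharose 4B. Each was tested in duplicate at 200 to 500 nM final on custom all-10-mer Agilent 4 × 180K arrays rendered double-stranded by primer extension. The binding value is the normalised enrichment score (E-score) across gapped and ungapped 8-mers.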

The target of assay [2] is GST-NTL6(1-168) (Arabidopsis thaliana, UniProt Q9SCK6 1-168). Particulars: protein: recombinant; tags: GST; chain copies: 2; dsDNA, one strand shown. Put shortly: as §1
Sequence of GST-NTL6(1-168) (Q9SCK6 1-168): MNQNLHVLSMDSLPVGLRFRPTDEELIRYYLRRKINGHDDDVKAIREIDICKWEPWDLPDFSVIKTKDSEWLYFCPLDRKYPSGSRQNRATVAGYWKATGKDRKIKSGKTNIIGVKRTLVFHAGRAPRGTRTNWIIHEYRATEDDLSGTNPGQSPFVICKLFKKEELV
The target in assay [3] is T2, GST-ANAC055(1-171) (Arabidopsis thaliana, UniProt Q9LDY8 1-171).
T2 sequence: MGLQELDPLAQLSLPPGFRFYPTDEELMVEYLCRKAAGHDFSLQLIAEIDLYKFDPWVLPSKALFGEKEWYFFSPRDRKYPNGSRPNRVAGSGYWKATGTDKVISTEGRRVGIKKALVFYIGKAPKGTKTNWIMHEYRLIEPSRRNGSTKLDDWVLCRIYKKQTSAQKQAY
Conditions: protein: recombinant; tags: GST; chain copies: 2; dsDNA, one strand shown. Put shortly:
as §1

The target of assay [4] is T3, GST-ANAC092(1-285) full length (Arabidopsis thaliana, UniProt Q9FKA0 1-285).
T3 sequence: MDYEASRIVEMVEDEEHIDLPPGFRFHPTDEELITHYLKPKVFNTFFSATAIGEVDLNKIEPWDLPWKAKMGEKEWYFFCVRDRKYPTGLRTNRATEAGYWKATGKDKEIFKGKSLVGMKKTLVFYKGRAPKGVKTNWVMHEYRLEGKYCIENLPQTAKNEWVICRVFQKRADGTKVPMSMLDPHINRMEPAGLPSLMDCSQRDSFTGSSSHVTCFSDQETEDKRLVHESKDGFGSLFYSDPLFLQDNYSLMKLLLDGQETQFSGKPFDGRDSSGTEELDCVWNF
Particulars: protein: recombinant; tags: GST; chain copies: 2; dsDNA, one strand shown. An outline of the steps: as §1

The target in assay [5] is T4, GST-NST2(1-184) (Arabidopsis thaliana, UniProt Q9M274 1-184).
T4 sequence: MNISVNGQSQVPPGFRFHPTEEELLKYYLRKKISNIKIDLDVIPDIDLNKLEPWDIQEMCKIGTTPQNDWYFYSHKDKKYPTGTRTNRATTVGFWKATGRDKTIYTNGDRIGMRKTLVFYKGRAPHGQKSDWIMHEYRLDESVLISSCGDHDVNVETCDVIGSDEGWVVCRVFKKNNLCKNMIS
Conditions: protein: recombinant; tags: GST; chain copies: 2; dsDNA, one strand shown. Put shortly:
as §1

For assay [6], the target named is T5, GST-NTL8 NAC domain (Arabidopsis thaliana, UniProt Q9XIN7 14-156).
T5 sequence: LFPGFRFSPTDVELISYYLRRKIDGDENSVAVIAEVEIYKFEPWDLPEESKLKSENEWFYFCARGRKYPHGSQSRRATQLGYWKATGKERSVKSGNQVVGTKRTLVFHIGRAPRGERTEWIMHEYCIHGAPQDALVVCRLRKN
Conditions: protein: recombinant; tags: GST; chain copies: 2; dsDNA, one strand shown. An outline of the steps: as §1

Assay [7] has as its target T6, GST-SND1(1-203) (Arabidopsis thaliana, UniProt Q9LPI7 1-203).
T6 sequence: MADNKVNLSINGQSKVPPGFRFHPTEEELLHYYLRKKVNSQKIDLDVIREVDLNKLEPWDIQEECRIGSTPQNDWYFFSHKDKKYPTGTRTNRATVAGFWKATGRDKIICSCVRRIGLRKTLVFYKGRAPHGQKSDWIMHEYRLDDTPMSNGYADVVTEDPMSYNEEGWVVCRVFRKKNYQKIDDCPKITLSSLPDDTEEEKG
Conditions: protein: recombinant; tags: GST; chain copies: 2; dsDNA, one strand shown. Put shortly:
as §1

For assay [8], the target named is T7, GST-VND7 NAC domain (Arabidopsis thaliana, UniProt Q9C8W9 9-158).
T7 sequence: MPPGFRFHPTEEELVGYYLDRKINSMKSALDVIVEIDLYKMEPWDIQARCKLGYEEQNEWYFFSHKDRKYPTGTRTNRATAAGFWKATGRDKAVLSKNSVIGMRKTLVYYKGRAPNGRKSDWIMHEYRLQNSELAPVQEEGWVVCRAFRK
Particulars: protein: recombinant; tags: GST; chain copies: 2; dsDNA, one strand shown. Put shortly: as §1

Assay [9] deals with T8, GST-ATAF1 NAC domain (Arabidopsis thaliana, UniProt Q39013 7-158).
T8 sequence: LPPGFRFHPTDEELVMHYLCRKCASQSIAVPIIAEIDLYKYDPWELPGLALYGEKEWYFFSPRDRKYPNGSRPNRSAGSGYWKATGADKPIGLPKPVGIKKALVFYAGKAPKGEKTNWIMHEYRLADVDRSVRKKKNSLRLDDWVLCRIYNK
Conditions: protein: recombinant; tags: GST; chain copies: 2; dsDNA, one strand shown. An outline of the steps: as §1

The target of assay [10] is GST-WRKY1(266-371) (Arabidopsis thaliana, UniProt Q9SI37 266-371). Conditions: protein: recombinant; tags: GST; dsDNA, one strand shown. Put shortly:
as §1

The target in assay [11] is T9, GST-NAP(1-166) (Arabidopsis thaliana, UniProt O49255 1-166).
T9 sequence: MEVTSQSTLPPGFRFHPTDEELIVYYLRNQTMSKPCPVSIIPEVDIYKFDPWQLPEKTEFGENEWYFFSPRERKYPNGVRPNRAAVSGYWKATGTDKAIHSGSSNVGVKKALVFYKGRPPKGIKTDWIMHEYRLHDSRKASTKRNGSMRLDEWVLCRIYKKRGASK
Conditions: protein: recombinant; tags: GST; chain copies: 2; dsDNA, one strand shown. Put shortly: as §1

Assay [12] concerns the target T10, GST-ANAC019 NAC domain (Arabidopsis thaliana, UniProt Q9C932 14-162).
T10 sequence: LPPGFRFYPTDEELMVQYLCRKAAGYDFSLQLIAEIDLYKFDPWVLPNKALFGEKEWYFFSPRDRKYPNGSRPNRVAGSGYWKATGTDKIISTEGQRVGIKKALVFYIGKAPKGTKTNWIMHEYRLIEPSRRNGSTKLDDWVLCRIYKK
Particulars: protein: recombinant; tags: GST; chain copies: 2; dsDNA, one strand shown. An outline of the steps:
as §1

Sequence of GST-WRKY1(266-371) (Q9SI37 266-371): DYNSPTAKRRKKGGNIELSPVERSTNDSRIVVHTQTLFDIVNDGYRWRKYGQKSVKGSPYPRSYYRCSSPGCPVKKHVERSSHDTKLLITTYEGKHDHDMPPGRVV

With ACCTTTCC, the binding signal in assay [1] amounted to 0.188 E-score; in [2], 0.196 E-score; in [3] it was 0.0893 E-score; in [4] it was 0.0538 E-score; in [5], 0.0986 E-score; in [6], 0.431 E-score. Moreover, the binding signal came to 0.143 E-score in assay [7] and 0.0596 E-score in assay [8].
Turning to GAGGGTAA, the binding signal in assay [1] came out at 0.0757 E-score; in assay [2], 0.17 E-score; in assay [3], 0.0669 E-score; in assay [9], 0.123 E-score; in assay [4] it was 0.109 E-score; in assay [5] it was 0.173 E-score. For the same sequence, the binding signal in [6] worked out at 0.474 E-score; in assay [7], 0.108 E-score; in assay [8] it was 0.079 E-score.
Turning to GTCAAACA, the binding signal came out at 0.11 E-score in assay [4], 0.0891 E-score in [7], 0.0699 E-score in [8] and 0.475 E-score in [10].
In the case of ACGCCATG, the binding signal stood at 0.336 E-score in [1]; 0.404 E-score in assay [4]; 0.154 E-score in assay [11]; 0.128 E-score in assay [5]; 0.222 E-score in assay [7]; 0.0848 E-score in [8].
With CTTTCCTC, the binding signal in [1] worked out at 0.0932 E-score; in assay [2], 0.104 E-score; in [12], 0.0599 E-score; in [3], 0.0748 E-score; in assay [6], 0.453 E-score; in assay [7], 0.147 E-score. Further, in assay [8], the binding signal was found to be 0.0728 E-score.
As for CTAGCGTA, the binding signal in assay [1] came out at 0.262 E-score; in [3] it was 0.0674 E-score; in assay [4], 0.398 E-score; in assay [11], 0.0722 E-score; in assay [5], 0.168 E-score; in assay [7], 0.45 E-score. For the same sequence, the binding signal in assay [8] was found to be 0.118 E-score.
Consider CGTTGACA, for which the binding signal in assay [7] came to 0.0727 E-score; in assay [10] it was 0.464 E-score.
With AAGCACGC, the binding signal in [1] turned out to be 0.32 E-score; in assay [12], 0.127 E-score; in assay [9] it was 0.121 E-score; in assay [4] it was 0.407 E-score; in assay [11] it was 0.0699 E-score; in assay [5], 0.0521 E-score. Also, the binding signal in assay [7] turned out to be 0.21 E-score; in assay [8] it was 0.0817 E-score.
For the sequence GAAGGAAA, the binding signal came to 0.243 E-score in [1]; 0.455 E-score in [2]; 0.118 E-score in assay [12]; 0.184 E-score in [3]; 0.096 E-score in assay [9]; 0.131 E-score in [4]. In addition, the binding signal came out at 0.214 E-score in [5], 0.485 E-score in [6], 0.234 E-score in assay [7] and 0.108 E-score in [8].
In the case of CCACGCCA, the binding signal in assay [1] was 0.372 E-score; in assay [12], 0.0852 E-score; in assay [3], 0.0687 E-score; in assay [9] it was 0.145 E-score; in assay [4], 0.415 E-score; in [11], 0.0773 E-score. The binding signal in [5] came out at 0.0528 E-score; in [7], 0.141 E-score; in assay [8], 0.102 E-score.
AGGGGAAA: the binding signal in [1] worked out at 0.191 E-score; in assay [2] it was 0.14 E-score; in assay [12], 0.112 E-score; in assay [4], 0.0577 E-score; in assay [11], 0.101 E-score; in assay [6], 0.412 E-score. For the same sequence, the binding signal in assay [7] is 0.0998 E-score; in assay [8], 0.132 E-score.
For the sequence CACGCTAA, the binding signal in assay [1] is 0.453 E-score; in [2], 0.0834 E-score; in assay [12], 0.226 E-score; in assay [4] it was 0.471 E-score; in assay [5], 0.224 E-score; in assay [7] it was 0.415 E-score. For the same sequence, the binding signal in [8] was found to be 0.112 E-score.
On to TGAAGCAA, for which the binding signal amounted to 0.232 E-score in [1]; 0.389 E-score in assay [2]; 0.0575 E-score in assay [12]; 0.32 E-score in [4]; 0.314 E-score in assay [5]; 0.422 E-score in [6]. Besides, the binding signal in assay [7] came out at 0.447 E-score; in assay [8] it was 0.187 E-score.
Consider CCCCGCCC, for which the binding signal in assay [1] came out at 0.325 E-score; in [2], 0.319 E-score; in assay [12], 0.329 E-score; in [3], 0.178 E-score; in assay [9] it was 0.262 E-score; in assay [4] it was 0.343 E-score. For the same sequence, the binding signal turned out to be 0.0894 E-score in [11]; 0.297 E-score in [5]; 0.372 E-score in assay [6]; 0.378 E-score in assay [7]; 0.273 E-score in assay [8].
Take AGGAAAGC: the binding signal is 0.23 E-score in assay [1]; 0.253 E-score in assay [2]; 0.214 E-score in [12]; 0.119 E-score in [3]; 0.124 E-score in [9]; 0.0813 E-score in assay [4]. Also, the binding signal in assay [11] stood at 0.0763 E-score; in [5] it was 0.0888 E-score; in assay [6] it was 0.436 E-score; in [7] it was 0.188 E-score; in assay [8], 0.177 E-score.
Take AAGTCAGT: the binding signal is 0.0862 E-score in assay [7] and 0.411 E-score in assay [10].
